Screening results deposited in PubChem by National Center for Advancing Translational Sciences (NCATS).
RXFP1 agonist: activates the human relaxin receptor RXFP1; HEK293T-RXFP1 cAMP TR-FRET, 30 min; response scale: percent of porcine relaxin response, buffer zero; Potency, µM (highest dose often 57.5 µM), for inactives: at the highest dose activation, usual class: activators; hit rate 0.3% among 370,000; active = well fitted activation curve with a large enough effect; inconclusive = small, poorly fitted or top-dose-only effect; note: potency is the fitted concentration of half-maximal effect; % is set by controls: 0 for no effect and ±100 for the full control effect; nearly all actives have a fitted effect of over 60% in size
Target sequence (Q9HBX9 whole entry, looked up): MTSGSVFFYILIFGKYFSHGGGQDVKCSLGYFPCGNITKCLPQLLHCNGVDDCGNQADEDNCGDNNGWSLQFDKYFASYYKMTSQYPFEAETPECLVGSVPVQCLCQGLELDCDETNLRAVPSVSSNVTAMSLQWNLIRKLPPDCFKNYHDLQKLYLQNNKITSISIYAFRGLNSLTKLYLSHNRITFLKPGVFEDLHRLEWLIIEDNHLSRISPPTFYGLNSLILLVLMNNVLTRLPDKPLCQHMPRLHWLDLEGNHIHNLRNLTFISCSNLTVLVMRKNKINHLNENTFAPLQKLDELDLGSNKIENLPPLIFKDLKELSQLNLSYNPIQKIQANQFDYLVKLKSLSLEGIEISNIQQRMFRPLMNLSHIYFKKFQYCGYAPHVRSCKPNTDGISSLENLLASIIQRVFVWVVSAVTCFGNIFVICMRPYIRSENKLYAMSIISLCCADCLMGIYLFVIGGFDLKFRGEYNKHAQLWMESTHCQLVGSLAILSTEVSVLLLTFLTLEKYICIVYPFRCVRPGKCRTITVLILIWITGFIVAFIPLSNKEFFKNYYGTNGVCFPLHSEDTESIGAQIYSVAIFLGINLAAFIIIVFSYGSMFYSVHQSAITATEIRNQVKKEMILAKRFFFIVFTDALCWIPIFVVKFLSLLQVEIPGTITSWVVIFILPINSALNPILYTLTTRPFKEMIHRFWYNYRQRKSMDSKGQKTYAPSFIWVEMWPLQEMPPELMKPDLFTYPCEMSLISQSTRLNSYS
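HEK293T cells stably expressing RXFP1 were pretreated with the PDE4 inhibitor Ro 20174, exposed to compounds for 30 min at 37C, lysed, and cAMP was read by TR-FRET. Data normalized to buffer (basal) and 29 nM porcine relaxin (100%).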
TSHR antagonist: antagonists of human thyroid stimulating hormone receptor | P16473 | TSHR-expressing cells, TSH-stimulated cAMP HTRF, 2 h; hits give low values | activity change, negative = inhibition, % at 11.5 µM | hit rate 0.2% among 330,000 | AID 504810;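 active = activity change below a set negative limit, meaning inhibition stronger than a set level, cut at about -70% in these data; inconclusive = activity change between two set negative limits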; note: % is set by controls: 0 for no effect and ±100 for the full control effect
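Read-out is FRET at 665 nm (cryptate excitation 337 nm) from a cryptate-tagged anti-cAMP antibody, competed by cell cAMP against cAMP-d2. Compounds are tested on freshly harvested TSHR cells challenged with 4nM TSH (EC80) for 2 hours at 37 deg C.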
gsp ag: agonists of gsp mutant (McCune-Albright syndrome); gsp mutant cells, cAMP HTRF, 30 min; Potency, µM (series often up to 76.9 µM), for the others: at the top dose activation (cAMP increase), hits mostly activators; hit rate 0.13% among 340,000; active = well fitted activation curve with a large enough effect; inconclusive = small, poorly fitted or top-dose-only effect, or another doubt; inactive = no such curve, though single readings can be large or run the other way; cell line not stated here;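 note: phosphodiesterase inhibitor Ro 20-1724 added with compounds to block cAMP breakdown; potency is the fitted concentration of half-maximal effect; nearly all actives have a fitted effect of over 60% in size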
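Cells stably selected in G418 were plated at 2000/well, grown 16-24 hr, then given compounds in DMSO with the PDE inhibitor […] (300 uM solution added) for 30 min at 37C; cAMP was read by HTRF.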
RXFP1 antagonist: blocks the human relaxin receptor RXFP1 | Q9HBX9 | activity change, negative = inhibition, % at 57.5 µM | AID 1259400 | hit rate 0.59% among 350,000 | HEK293-RXFP1, relaxin-stimulated cAMP HTRF, 30 min; hits give low values;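 active = activity change of -60% or lower, but not beyond a set lower limit; inconclusive = change between -60% and -40%, or beyond the set limit; inactive = change above -40%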; note: % is set by controls: 0 for no effect and ±100 for the full control effect
gsp antagonist: antagonizes gsp, the McCune-Albright syndrome mutation; gsp-mutant cells, cAMP HTRF, 30 min; Potency, µM (series often up to 76.9 µM), without a hit: top-dose activity change, negative = inhibition, actives largely listed as inhibitors; hit rate 0.4% among 340,000; AID 624288; calls by dose curve; cell line not stated here;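 note: intracellular cAMP measured with PDE inhibitor Ro 20-1724 present during compound exposure; potency is the fitted concentration of half-maximal effect; % is set by controls: 0 for no effect and ±100 for the full control effect; nearly all actives have a fitted effect of over 65% in size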
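Measurement of cellular cAMP by homogeneous time-resolved fluorescence following a 30 min compound exposure at 37C. The PDE inhibitor […] was present throughout; the assay buffer was DPBS with 0.05% BSA and 0.005% Tween 20.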
Akt phos inh: inhibitors of Akt phosphorylation. Neuro2A IGF-stimulated pAkt S473 HTRF, 20 min; hits give low values. activity change, % for hits at 50 µM. hit rate 0.32% among 360,000; in the data active = activity change below about -80%; inconclusive = mostly about -51% to -80%; note: % is set by controls: 0 for no effect and ±100 for the full control effect
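Neuro2A cells in DMEM with 0.5% FBS, overnight at 37 deg C, given compound at single 50 µM final, then IGF (6 nM final) for 20 min at 37 deg C. Lysed; phospho-Akt Ser473 by HTRF after 24 h, 665/615 ratio.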
Numbers without * were called inactive; i = inactive; u = inconclusive; x = no result shown; [ ] = remark or other dose. Only some compounds are listed: those with a hit (about 1.3% of all), similar ones and a draw of the others.

SMILES | RXFP1 agonist | TSHR antagonist | gsp ag | RXFP1 antagonist | gsp antagonist | Akt phos inh
Cc1[nH]c(=S)c(C#N)c(C)c1Cc1ccc(Cl)cc1Cl | 10% | -4 | -77% | u | -6% | i
CCOc1cc(N2CCOCC2)c(OCC)cc1NC(=O)c1cc(S(=O)(=O)N2CCOCC2)ccc1C | x | -82* | -1% | 5 | -30% | i
CCN(CC)C(=O)CSc1nc2ccsc2c(=O)n1CCCC(=O)NCCc1ccc(S(N)(=O)=O)cc1 | 12% | 2 | u | 7 | -2% | i
CCS(=O)(=O)c1ncc(Cl)c(C(=O)Nc2ccccc2OC)n1 | -1% | -14 | -47% | 1 | -33% | i
O=C(NCc1ccccc1)c1sc(=S)n2c1[nH]c(=O)c1ccccc12 | 1% | -79* | -8% | 11 | -14% | i
O=C(N/N=C/c1cc(Br)c(Br)o1)c1cc2ccccc2o1 | 3% | 5 | u | -63* | -18% | i
Cc1ccc(NC(=O)COc2ccc(/C=C3/SC(=Nc4ccccc4)N(Cc4cccnc4)C3=O)cc2)cc1 | 0% | 0 | u | -4 | 4% | -106%*
CN(c1ccccc1)S(=O)(=O)c1ccc(NC(=O)c2nc(S(C)(=O)=O)ncc2Cl)cc1 | 4% | -95* | -2% | u | 10% | i
CC(=O)Nc1cc(C(=O)N2CCCC2)ccc1Sc1ccc(Cl)cc1 | 0% | -10 | 18% | 1 | 11µM* | i
CCOc1ccc(NC(=O)CCC(=O)Nc2cc(OC)c(NC(=O)c3ccco3)cc2OC)cc1 | -2% | -3 | 2%[15.4 µM] | -7 | -18% | i
CSc1nc2ccccc2n1CC(=O)Nc1cc(C(F)(F)F)ccc1N1CCOCC1 | 2% | 3 | -20% | -6 | -12% | -120%*
COC(=O)c1ccc(NC(=O)Nc2ccc(F)c(Cl)c2)cc1 | 3% | u | 0% | -20 | 35µM* | i
FC(F)(F)c1ccccc1/C=N/n1c(C2CCCCC2)n[nH]c1=S | 3% | -12 | -18% | -13 | -7% | i
CCOC(=O)C1(CC2CC2)CCN(S(=O)(=O)/C=C/c2ccccc2)CC1 | 1% | 1 | -45% | -9 | 1% | i
CN(CC(=O)Nc1ccc(F)cc1)C(=O)COC(=O)Cc1c(F)cccc1Cl | 1% | 12 | -34%[15.4 µM] | 16 | 3% | i
COc1ccc(S(=O)(=O)N(C)CC(=O)NCc2ccccn2)cc1 | 0% | 6 | -14% | -8 | 6% | i
COc1ccccc1CNC(=O)CSc1cc(C)[nH]c(=O)n1 | 1% | x | x | x | x | x
N#Cc1ccsc1NC(=O)C1CCN(S(=O)(=O)c2cccs2)CC1 | 0% | -1 | 11%[15.4 µM] | -70* | -8% | i
COc1ccc2[nH]c3c(N4CCc5ccccc5C4)ncnc3c2c1 | 10% | -21 | -1%[15.4 µM] | u | -13% | i
CC(C(=O)N1CCN(c2ccc(Cl)cc2)CC1)c1ncc(C(F)(F)F)cc1Cl (stereo unspecified) | 0% | -25 | -62% | 7 | 35µM* | i
COC(=O)CNc1n[nH]c(=S)[nH]c1=O | u | 2 | u | -15 | u | i
CN(C)S(=O)(=O)Oc1cccc(C(=O)Nc2cccc(Cl)c2)c1 | -3% | -6 | -30% | -4 | 28µM* | i
Cc1cccc(CCNC(=O)COc2cc(=O)n(C)c3ccccc23)c1 | 0% | 1 | 0%[15.4 µM] | -18 | 32µM* | i
Cc1ccc(-c2nnc(SCC(=O)NC3CCCC3)n2C)cc1 | -1% | -94* | -5%[15.4 µM] | -1 | 11% | i
O=C(CCN1C(=O)/C(=C/c2ccccc2)SC1=S)NNC(=O)c1ccncc1 | -2% | 8 | -31% | -1 | 40µM* | i
SMILES | RXFP1 agonist | TSHR antagonist | gsp ag | RXFP1 antagonist | gsp antagonist | Akt phos inh
Cc1nc(N2CCOCC2)c2c(C(=O)Nc3cccc(C(F)(F)F)c3)c(C)oc2n1 | -1% | x | x | 0 | x | x
COC(=O)c1cc(NS(=O)(=O)c2ccc(N3CCCCC3)c([N+](=O)[O-])c2)cc(C(=O)OC)c1 | 3% | 15 | -52% | 2 | -11% | -98%*
Cc1nc(C/C(=N\N)c2ccc(O)cc2O)cs1 | 0% | -6 | -11%[15.4 µM] | -35 | -25% | i
CCOc1ncccc1C(=O)Nc1cc(C(F)(F)F)ccc1N1CCOCC1 | 0% | 1 | 5% | 15 | 2% | i
O=C(O)c1cccc(Nc2nc(-c3cc4ccccc4oc3=O)cs2)c1 | 6% | -19 | 5%[15.4 µM] | 1 | 35µM* | i
O=C(c1cccc(NS(=O)(=O)c2ccccc2)c1)N1CCN(c2ccccc2)CC1 | -1% | 6 | 24%[15.4 µM] | -117* | -18% | i
Cc1cc2nc(SCC(=O)Nc3nonc3C)c3c(c2cc1C)CCCC3 | 3% | 49 | 14% | -3 | 0% | -91%*
CS(=O)(=O)Oc1ccc(Br)c2cccnc12 | 0% | -5 | 20% | -1 | 11% | i
CCCN1C(=O)S/C(=C\c2ccc(N3CCOCC3)o2)C1=O | -5% | -27 | 2%[15.4 µM] | -37 | -2% | i
COc1ccc(C2C(C(=O)N3CCN(c4ccccc4F)CC3)c3ccccc3C(=O)N2C)cc1 (stereo unspecified) | -2% | -5 | 3% | 0 | -11% | -129%*
O=C(CSc1ccc(Cl)cc1)NNC(=O)c1cccnc1 | 0% | 3 | -3%[15.4 µM] | 22 | -20% | i
CCCCCc1ccc(C(=O)CCCC)c(=S)[nH]1 | 2% | -18 | -27% | -64* | 4% | i
COCCCNC(=O)C[C@H]1C[C@H](C(=O)N2CCOCC2)[C@@]2(CCC3CCCC3)c3[nH]c4cc(CCC(=O)N(C)C)ccc4c3CCN2C1=O | x | 2 | x | x | 5% | i
CCNc1nc(C)c2cc(Br)c(=O)n(CC)c2n1 | u | 10 | 20µM* | 11 | 8% | -104%*
Cc1cc(C)n(CC(=O)NCc2ccccc2)c(=O)c1C#N | 1% | 3 | -10% | 10 | 1% | i
COc1ccc(C2CC(O)(c3ccccc3)Oc3cc(OC)c(OC)c(OC)c32)cc1 (stereo unspecified) | 6% | -29 | u | x | -8% | i
CC(=O)N1CCc2cc(Br)cc(S(=O)(=O)N3CCC(C(=O)O)CC3)c21 | 1% | -106* | 10% | 3 | 11% | i
O=C(Cc1ccc(Cl)cc1)Nc1ccccc1N1CCN(C(=O)c2ccccc2)CC1 | 0% | -13 | -2% | 0 | 28µM* | i
